What was measured:
Assay in all cases: DAPPL (digital affinity profiling via proximity ligation, sequencing); 10 mM Tris-HCl pH 7.5, 50 mM NaCl, 1 mM DTT, 4% glycerol, room temperature, 30 min; GST-TFs on glutathione beads, 16-mer random dsDNA library, 0.1% formaldehyde crosslink after washing; high values mean tight binding
FLI1 = biological target: T1, FLI1 (Homo sapiens, UniProt Q01543 1-452); conditions: protein: recombinant; tags: N-terminal GST; dsDNA, one strand shown
T1 sequence: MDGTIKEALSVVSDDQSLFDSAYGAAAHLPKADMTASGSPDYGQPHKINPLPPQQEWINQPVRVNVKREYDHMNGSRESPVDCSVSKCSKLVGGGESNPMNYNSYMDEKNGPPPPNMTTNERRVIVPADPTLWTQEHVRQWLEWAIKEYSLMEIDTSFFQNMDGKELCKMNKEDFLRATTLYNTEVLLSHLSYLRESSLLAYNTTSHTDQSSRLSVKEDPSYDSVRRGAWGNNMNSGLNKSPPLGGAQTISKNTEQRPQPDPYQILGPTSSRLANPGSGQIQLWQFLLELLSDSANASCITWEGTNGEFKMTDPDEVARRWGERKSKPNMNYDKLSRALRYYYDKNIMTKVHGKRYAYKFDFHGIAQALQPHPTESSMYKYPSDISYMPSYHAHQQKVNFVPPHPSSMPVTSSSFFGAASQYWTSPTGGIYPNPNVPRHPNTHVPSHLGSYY
Procedure, shortened: (§1)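 Sequencing on an Illumina NextSeq500 followed washing, crosslinking with 0.1% formaldehyde, proximity ligation (BsaI/T4 ligase, 1 h, 37 °C) and PCR amplification of pools that had been incubated for 30 min at room temperature with 200 nmole of a random double-stranded 16-mer DNA library in Tris/NaCl/DTT/glycerol buffer. Each pool held DNA-barcoded human transcription factors, expressed in yeast as GST fusions and captured on glutathione beads, plus a tag-only sample. Binding signal is a hexamer's read frequency for a factor divided by its frequency in the tag-only sample.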

ELK1 = biological target: T2, ELK1 (Homo sapiens, UniProt P19419 1-428); conditions: protein: recombinant; tags: N-terminal GST; dsDNA, one strand shown
T2 sequence: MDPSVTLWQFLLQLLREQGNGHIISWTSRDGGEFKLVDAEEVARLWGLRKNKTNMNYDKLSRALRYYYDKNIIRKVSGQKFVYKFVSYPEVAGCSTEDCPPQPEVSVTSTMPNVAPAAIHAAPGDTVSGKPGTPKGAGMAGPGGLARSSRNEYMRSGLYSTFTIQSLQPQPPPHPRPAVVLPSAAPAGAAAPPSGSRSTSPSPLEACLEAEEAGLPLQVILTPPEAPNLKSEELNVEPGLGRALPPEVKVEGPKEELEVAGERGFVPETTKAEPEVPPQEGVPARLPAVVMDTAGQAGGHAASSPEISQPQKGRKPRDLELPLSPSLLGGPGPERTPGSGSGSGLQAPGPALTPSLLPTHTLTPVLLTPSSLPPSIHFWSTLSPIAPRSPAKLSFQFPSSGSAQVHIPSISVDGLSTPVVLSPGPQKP
Procedure, shortened: as §1

GABPA = biological target: T3, GABPA (Homo sapiens, UniProt Q06546 1-454); conditions: protein: recombinant; tags: N-terminal GST; dsDNA, one strand shown
T3 sequence: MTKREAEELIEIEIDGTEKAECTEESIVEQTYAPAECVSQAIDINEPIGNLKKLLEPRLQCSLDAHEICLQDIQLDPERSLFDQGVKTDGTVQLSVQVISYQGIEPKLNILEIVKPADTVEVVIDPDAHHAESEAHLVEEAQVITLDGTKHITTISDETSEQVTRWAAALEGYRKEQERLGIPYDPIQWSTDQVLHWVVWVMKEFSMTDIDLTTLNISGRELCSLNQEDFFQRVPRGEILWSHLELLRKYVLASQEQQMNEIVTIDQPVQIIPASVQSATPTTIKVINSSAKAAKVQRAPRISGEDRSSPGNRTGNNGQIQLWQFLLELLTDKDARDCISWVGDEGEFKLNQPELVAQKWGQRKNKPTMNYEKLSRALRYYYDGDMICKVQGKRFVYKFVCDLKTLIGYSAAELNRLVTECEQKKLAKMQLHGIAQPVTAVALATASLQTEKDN
Procedure, shortened: as §1

ERG = biological target: T4, ERG (Homo sapiens, UniProt P11308 1-479); conditions: protein: recombinant; tags: N-terminal GST; dsDNA, one strand shown
T4 sequence: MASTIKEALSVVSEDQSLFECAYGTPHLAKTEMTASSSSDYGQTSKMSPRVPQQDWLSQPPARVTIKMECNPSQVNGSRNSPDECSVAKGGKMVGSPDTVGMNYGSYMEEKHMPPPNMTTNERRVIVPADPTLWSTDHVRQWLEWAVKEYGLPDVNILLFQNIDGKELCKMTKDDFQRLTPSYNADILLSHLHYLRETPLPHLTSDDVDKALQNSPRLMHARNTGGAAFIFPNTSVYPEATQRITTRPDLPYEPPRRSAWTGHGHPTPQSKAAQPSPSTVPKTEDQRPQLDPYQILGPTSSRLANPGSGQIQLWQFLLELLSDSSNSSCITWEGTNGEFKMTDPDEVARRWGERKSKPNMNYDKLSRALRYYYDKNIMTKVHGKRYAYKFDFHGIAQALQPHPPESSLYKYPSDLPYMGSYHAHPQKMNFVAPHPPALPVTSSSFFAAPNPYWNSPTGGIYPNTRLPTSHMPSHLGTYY
Procedure, shortened: as §1

ELF1 = ELF1 (Homo sapiens, UniProt P32519 1-619); conditions: protein: recombinant; tags: N-terminal GST; dsDNA, one strand shown
Chain of ELF1 (P32519 whole entry): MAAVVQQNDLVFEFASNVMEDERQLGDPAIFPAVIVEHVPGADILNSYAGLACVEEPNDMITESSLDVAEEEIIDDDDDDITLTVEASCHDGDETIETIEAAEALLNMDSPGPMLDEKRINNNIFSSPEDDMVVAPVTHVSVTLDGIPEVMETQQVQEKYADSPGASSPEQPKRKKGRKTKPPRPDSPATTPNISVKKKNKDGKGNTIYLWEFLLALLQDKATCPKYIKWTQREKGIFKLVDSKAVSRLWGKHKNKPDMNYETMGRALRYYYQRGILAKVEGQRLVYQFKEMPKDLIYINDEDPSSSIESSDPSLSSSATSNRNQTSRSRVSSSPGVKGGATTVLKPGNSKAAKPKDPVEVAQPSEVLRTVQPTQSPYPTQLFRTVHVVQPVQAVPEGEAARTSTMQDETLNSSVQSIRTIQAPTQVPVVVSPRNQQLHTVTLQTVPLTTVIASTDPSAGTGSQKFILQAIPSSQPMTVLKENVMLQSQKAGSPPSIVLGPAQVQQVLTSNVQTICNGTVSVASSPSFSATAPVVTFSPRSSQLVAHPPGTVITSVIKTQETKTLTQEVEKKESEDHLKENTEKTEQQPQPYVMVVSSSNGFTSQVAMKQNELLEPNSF
Procedure, shortened: as §1

EHF = biological target: T5, EHF (Homo sapiens, UniProt Q9NZC4 1-300); conditions: protein: recombinant; tags: N-terminal GST; dsDNA, one strand shown
T5 sequence: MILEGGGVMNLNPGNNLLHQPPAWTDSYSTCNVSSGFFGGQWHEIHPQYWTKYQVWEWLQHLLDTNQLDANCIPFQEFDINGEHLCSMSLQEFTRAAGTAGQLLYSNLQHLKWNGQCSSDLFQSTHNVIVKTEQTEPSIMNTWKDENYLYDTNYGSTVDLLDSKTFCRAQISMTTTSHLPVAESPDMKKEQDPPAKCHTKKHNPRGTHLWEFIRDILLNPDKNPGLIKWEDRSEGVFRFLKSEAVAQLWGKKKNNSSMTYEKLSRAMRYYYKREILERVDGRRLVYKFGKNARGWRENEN
Procedure, shortened: as §1

SPI1 = SPI1 (Homo sapiens, UniProt P17947 1-270); conditions: protein: recombinant; tags: N-terminal GST; dsDNA, one strand shown
Procedure, shortened: as §1

SPIB = SPIB (Homo sapiens, UniProt Q01892 1-262); conditions: protein: recombinant; tags: N-terminal GST; dsDNA, one strand shown
Chain of SPIB (Q01892 whole entry): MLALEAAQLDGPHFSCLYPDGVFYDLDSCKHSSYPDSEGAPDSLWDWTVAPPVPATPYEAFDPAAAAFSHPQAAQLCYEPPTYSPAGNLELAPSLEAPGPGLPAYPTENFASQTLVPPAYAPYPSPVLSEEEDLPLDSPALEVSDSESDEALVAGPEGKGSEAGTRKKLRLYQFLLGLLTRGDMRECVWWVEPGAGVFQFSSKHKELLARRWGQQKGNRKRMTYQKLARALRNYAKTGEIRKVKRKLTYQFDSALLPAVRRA
Procedure, shortened: as §1

ELK3 = biological target: T6, ELK3 (Homo sapiens, UniProt P41970 1-407); conditions: protein: recombinant; tags: N-terminal GST; dsDNA, one strand shown
T6 sequence: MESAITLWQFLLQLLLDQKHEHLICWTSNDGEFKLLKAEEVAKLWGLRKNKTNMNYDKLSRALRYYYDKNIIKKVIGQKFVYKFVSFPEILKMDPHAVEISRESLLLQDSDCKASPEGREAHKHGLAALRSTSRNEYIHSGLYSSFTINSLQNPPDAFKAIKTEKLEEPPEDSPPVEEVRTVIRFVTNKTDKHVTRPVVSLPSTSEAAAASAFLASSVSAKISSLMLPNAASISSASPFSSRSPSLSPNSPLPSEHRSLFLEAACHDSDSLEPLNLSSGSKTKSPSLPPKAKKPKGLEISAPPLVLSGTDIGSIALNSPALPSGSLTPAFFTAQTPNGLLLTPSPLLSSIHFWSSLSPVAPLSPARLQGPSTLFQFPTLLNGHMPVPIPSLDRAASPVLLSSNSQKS
Procedure, shortened: as §1

FEV = biological target: T7, FEV (Homo sapiens, UniProt Q99581 1-238); conditions: protein: recombinant; tags: N-terminal GST; dsDNA, one strand shown
T7 sequence: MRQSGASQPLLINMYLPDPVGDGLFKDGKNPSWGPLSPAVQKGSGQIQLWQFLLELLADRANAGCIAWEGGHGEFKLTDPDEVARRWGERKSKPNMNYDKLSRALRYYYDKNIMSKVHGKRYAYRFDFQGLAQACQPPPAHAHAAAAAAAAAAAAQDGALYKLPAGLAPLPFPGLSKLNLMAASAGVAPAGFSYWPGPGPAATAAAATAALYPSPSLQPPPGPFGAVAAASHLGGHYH
Procedure, shortened: as §1

ETV5 = ETV5 (Homo sapiens, UniProt P41161 1-510); conditions: protein: recombinant; tags: N-terminal GST; dsDNA, one strand shown
Chain of ETV5 (P41161 whole entry): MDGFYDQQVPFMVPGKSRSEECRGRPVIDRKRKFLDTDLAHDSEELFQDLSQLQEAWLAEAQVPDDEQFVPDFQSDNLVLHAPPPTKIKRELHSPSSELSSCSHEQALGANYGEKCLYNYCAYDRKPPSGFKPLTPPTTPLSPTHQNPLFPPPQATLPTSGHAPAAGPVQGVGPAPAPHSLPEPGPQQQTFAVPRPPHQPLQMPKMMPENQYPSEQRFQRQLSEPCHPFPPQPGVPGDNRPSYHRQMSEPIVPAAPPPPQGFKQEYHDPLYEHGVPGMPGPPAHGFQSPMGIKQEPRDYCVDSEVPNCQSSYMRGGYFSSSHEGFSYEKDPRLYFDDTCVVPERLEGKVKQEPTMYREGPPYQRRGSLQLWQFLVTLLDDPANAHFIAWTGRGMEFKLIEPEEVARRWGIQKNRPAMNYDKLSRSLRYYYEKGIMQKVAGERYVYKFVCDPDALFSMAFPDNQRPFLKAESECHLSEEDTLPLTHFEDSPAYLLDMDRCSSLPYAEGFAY
Procedure, shortened: as §1

HSF1 = HSF1 (Homo sapiens, UniProt Q00613 1-529); conditions: protein: recombinant; tags: N-terminal GST; chain copies: 3; dsDNA, one strand shown
Chain of HSF1 (Q00613 whole entry): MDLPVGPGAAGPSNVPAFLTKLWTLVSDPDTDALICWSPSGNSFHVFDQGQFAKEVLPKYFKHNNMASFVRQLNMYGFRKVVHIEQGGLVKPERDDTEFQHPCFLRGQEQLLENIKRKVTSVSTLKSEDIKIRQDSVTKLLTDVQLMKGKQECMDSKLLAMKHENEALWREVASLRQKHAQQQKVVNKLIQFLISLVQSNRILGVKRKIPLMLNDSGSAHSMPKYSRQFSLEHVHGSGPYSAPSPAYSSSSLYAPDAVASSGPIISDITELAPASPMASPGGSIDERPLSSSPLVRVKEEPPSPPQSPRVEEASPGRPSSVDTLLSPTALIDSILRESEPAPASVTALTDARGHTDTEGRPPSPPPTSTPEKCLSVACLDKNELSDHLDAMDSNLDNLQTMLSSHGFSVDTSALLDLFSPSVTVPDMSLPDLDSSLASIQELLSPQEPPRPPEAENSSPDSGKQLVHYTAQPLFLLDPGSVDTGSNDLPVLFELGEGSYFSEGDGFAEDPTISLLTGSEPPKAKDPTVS
Procedure, shortened: as §1

SPIC = biological target: T8, SPIC (Homo sapiens, UniProt Q8N5J4 1-248); conditions: protein: recombinant; tags: N-terminal GST; dsDNA, one strand shown
T8 sequence: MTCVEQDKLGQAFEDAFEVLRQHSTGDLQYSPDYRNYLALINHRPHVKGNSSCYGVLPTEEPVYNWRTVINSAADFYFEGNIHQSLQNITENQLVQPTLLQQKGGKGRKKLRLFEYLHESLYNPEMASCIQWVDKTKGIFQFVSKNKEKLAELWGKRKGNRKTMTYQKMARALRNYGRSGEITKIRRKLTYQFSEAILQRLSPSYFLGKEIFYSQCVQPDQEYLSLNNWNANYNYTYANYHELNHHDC
Procedure, shortened: as §1

ELF4 = ELF4 (Homo sapiens, UniProt Q99607 1-663); conditions: protein: recombinant; tags: N-terminal GST; dsDNA, one strand shown
Chain of ELF4 (Q99607 whole entry): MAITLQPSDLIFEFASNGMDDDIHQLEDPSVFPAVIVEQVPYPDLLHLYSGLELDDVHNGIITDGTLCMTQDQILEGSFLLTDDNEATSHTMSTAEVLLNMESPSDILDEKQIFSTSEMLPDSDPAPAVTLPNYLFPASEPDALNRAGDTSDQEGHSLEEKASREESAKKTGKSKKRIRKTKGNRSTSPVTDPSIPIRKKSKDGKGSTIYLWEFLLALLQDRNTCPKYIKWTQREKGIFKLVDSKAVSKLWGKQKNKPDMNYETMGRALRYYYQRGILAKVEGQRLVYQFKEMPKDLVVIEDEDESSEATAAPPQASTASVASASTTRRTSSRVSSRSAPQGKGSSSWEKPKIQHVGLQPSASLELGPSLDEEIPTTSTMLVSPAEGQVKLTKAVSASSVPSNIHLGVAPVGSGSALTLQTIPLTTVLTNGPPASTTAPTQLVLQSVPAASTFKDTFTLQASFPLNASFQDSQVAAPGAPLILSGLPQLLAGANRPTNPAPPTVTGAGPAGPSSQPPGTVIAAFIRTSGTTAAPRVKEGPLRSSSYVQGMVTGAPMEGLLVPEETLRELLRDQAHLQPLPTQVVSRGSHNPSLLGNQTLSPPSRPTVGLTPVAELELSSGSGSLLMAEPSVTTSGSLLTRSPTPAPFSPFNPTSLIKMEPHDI
Procedure, shortened: as §1

ELK4 = biological target: T9, ELK4 (Homo sapiens, UniProt P28324-2 1-405); conditions: protein: recombinant; tags: N-terminal GST; dsDNA, one strand shown
T9 sequence: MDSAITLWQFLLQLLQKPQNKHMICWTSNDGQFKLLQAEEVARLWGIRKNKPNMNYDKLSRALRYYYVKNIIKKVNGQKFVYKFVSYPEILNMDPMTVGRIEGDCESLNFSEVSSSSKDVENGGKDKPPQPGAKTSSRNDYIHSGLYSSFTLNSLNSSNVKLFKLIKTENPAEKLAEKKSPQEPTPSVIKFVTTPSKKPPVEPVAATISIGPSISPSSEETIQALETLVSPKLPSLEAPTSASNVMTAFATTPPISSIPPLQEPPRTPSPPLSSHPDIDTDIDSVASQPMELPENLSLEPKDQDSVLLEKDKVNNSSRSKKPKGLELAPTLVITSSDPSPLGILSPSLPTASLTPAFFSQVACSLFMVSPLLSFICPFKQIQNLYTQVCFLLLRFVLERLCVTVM
Procedure, shortened: as §1

ETV2 = biological target: T10, ETV2 (Homo sapiens, UniProt O00321 1-342); conditions: protein: recombinant; tags: N-terminal GST; dsDNA, one strand shown
T10 sequence: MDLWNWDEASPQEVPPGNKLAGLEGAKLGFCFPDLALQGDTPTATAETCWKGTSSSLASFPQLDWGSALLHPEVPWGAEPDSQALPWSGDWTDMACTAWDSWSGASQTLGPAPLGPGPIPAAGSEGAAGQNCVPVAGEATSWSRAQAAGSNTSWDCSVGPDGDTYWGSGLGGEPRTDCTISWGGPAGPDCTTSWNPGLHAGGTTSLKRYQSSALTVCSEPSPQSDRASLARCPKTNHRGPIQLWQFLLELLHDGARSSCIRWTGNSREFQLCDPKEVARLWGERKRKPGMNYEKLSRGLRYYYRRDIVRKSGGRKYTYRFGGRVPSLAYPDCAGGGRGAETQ
Procedure, shortened: as §1

ELF3 = biological target: T11, ELF3 (Homo sapiens, UniProt P78545 1-371); conditions: protein: recombinant; tags: N-terminal GST; dsDNA, one strand shown
T11 sequence: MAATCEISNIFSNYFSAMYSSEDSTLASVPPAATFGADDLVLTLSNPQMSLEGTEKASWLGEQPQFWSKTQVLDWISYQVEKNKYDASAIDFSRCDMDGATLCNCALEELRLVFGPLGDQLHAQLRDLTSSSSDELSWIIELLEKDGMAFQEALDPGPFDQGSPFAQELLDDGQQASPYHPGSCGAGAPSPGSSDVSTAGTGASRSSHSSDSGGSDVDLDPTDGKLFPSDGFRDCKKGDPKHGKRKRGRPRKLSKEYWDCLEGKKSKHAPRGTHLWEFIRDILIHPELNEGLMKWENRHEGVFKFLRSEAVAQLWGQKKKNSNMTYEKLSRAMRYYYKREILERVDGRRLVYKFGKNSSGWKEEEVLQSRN
Procedure, shortened: as §1

CRX = CRX (Homo sapiens, UniProt O43186 1-299); conditions: protein: recombinant; tags: N-terminal GST; dsDNA, one strand shown
Chain of CRX (O43186 whole entry): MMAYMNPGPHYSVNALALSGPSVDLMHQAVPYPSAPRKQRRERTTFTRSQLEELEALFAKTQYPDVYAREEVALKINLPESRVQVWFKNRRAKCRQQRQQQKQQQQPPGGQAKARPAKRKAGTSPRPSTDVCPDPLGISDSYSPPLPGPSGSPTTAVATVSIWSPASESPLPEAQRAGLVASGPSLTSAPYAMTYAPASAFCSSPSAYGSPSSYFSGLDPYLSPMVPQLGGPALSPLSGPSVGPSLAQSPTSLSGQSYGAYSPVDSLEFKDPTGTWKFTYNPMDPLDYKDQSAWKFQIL
Procedure, shortened: as §1

ETV1 = ETV1 (Homo sapiens, UniProt P50549 1-477); conditions: protein: recombinant; tags: N-terminal GST; dsDNA, one strand shown
Chain of ETV1 (P50549 whole entry): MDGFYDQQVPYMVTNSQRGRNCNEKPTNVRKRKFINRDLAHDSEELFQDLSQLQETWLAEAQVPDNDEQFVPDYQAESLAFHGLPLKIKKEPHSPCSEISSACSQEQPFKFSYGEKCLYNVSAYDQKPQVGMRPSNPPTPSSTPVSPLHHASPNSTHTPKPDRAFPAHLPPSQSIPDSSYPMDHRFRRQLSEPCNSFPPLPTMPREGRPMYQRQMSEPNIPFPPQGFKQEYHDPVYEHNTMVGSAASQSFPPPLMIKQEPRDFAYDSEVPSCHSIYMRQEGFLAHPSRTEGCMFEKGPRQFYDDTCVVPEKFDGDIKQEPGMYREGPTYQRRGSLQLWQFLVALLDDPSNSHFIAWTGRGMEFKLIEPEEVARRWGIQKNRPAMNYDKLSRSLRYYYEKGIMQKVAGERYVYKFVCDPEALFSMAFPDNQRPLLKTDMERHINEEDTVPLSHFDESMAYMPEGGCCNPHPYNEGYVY
Procedure, shortened: as §1

TAAACT
binding signal (FLI1): 1.13 fold enrichment (6-mer frequency, TF over GST control)
binding signal (ELK1): 1.24 fold enrichment (6-mer frequency, TF over GST control)
binding signal (GABPA): 1.19 fold enrichment (6-mer frequency, TF over GST control)
binding signal (ERG): 1.14 fold enrichment (6-mer frequency, TF over GST control)
binding signal (ELF1): 1.13 fold enrichment (6-mer frequency, TF over GST control)
binding signal (EHF): 1.15 fold enrichment (6-mer frequency, TF over GST control)
binding signal (SPI1): 1.15 fold enrichment (6-mer frequency, TF over GST control)
binding signal (SPIB): 1.23 fold enrichment (6-mer frequency, TF over GST control)
binding signal (ELK3): 1.27 fold enrichment (6-mer frequency, TF over GST control)
binding signal (FEV): 1.11 fold enrichment (6-mer frequency, TF over GST control)
binding signal (ETV5): 1.23 fold enrichment (6-mer frequency, TF over GST control)
binding signal (HSF1): 1.3 fold enrichment (6-mer frequency, TF over GST control)
binding signal (SPIC): 1.12 fold enrichment (6-mer frequency, TF over GST control)
binding signal (ELF4): 1.23 fold enrichment (6-mer frequency, TF over GST control)
binding signal (ELK4): 1.11 fold enrichment (6-mer frequency, TF over GST control)
binding signal (ETV2): 1.27 fold enrichment (6-mer frequency, TF over GST control)
binding signal (ELF3): 1.04 fold enrichment (6-mer frequency, TF over GST control)
binding signal (CRX): 1.72 fold enrichment (6-mer frequency, TF over GST control)
binding signal (ETV1): 1.2 fold enrichment (6-mer frequency, TF over GST control)

— paper PMC7862700, “An all-to-all approach to the identification of sequence-specific readers for epigenetic DNA modifications on cytosine”
